The values that follow come from PubChem BioAssay (NCI).

Structures are written as SMILES. About 83,000 compounds went through this panel and 20% of them were active in at least one assay; those are over-represented in the sample as a whole.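 How to read the values: 0–100, growth inhibition (40 = 60% inhibited); 0, no net growth; -100 to 0, cell death (-40 = 40% of starting cells died; -100 = all dead).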 Values without a mark were called inactive. The source made the active and inactive calls. Rule for the calls: active = growth percent below 10; inactive = the rest.

What all share (experiment): NCI-60 one-dose screen, 48 h (100 = growth as untreated, 0 = no growth, -100 = all killed)
One assay deals with HCT-15 colon. Particulars: 10 µM unless noted.
The next assay deals with HT29 colon. Particulars: 10 µM unless noted.
Another assay has as its system SNB-75 CNS. The settings on record: 10 µM unless noted.
The next assay has as its system SNB-19 CNS. Particulars: 10 µM unless noted.
A further assay deals with U251 CNS. The settings on record: 10 µM unless noted.
Another assay deals with PC-3 prostate. The settings on record: 10 µM unless noted.
The next assay concerns SK-MEL-5 melanoma. Particulars: 10 µM unless noted.
A further assay concerns UACC-62 melanoma. Particulars: 10 µM unless noted.
Another assay deals with LOX IMVI melanoma. The settings on record: 10 µM unless noted.
The test system of the next assay is SK-MEL-28 melanoma. The settings on record: 10 µM unless noted.
The subject of the next assay is SK-MEL-2 melanoma. Particulars: 10 µM unless noted.
Another assay deals with EKVX NSCLC. Particulars: 10 µM.
The test system of another assay is SN12C renal. The settings on record: 10 µM unless noted.
Another assay relates to UO-31 renal. The settings on record: 10 µM unless noted.
For the next assay, the system named is TK-10 renal. The settings on record: 10 µM unless noted.
The test system of a further assay is ACHN renal. The settings on record: 10 µM unless noted.
The next assay relates to CAKI-1 renal. Particulars: 10 µM unless noted.
A further assay has as its system A498 renal. Particulars: 10 µM unless noted.
The test system of a further assay is CCRF-CEM leukemia. The settings on record: 10 µM.
The next assay has as its system MOLT-4 leukemia. Particulars: 10 µM unless noted.

In the case of `COc1ccc2c(c1)/C(=C/c1c(-c3cc(OC)c(OC)c(OC)c3)nc3sccn13)C(=O)N2`, the growth was 99.5% with HCT-15 colon; 108% in the assay with HT29 colon; 78.3% in the assay with SNB-75 CNS; 97.1% in the assay with SNB-19 CNS; 96.3% with U251 CNS; 85% with PC-3 prostate. Also, the growth was 81.8% with SK-MEL-5 melanoma; 92.5% in the assay with UACC-62 melanoma; 98.3% with LOX IMVI melanoma; 98.8% with SK-MEL-28 melanoma; 98.6% in the assay on SK-MEL-2 melanoma; 94.3% in the assay with EKVX NSCLC. The growth is 105% in the assay on SN12C renal; 77.8% with UO-31 renal; 102% in the assay on TK-10 renal; 100% with ACHN renal; 67.3% in the assay on CAKI-1 renal; 65.3% in the assay with A498 renal. The growth with CCRF-CEM leukemia is -43.3% (active); in the assay with MOLT-4 leukemia it was -61.2% (active).
Consider `CCC(C)C1NC(=O)C(CCCCN)NC(=O)C(CCCCN)NC(=O)C(CC(C)C)NC(=O)C(CCCCN)NC(=O)C(C(C)CC)NC(=O)C(C(C)C)NC(=O)C(C(C)CC)NC(=O)C(CCCCN)NC(=O)C(CCCCN)NC(=O)C(C)NC(=O)C(CCCCN)NC(=O)C(CC(C)C)NC1=O` (stereo not given), for which the growth in the assay on HCT-15 colon is 35.4%; in the assay on HT29 colon, 5.52% (active); with SNB-75 CNS, 36.9%; in the assay on SNB-19 CNS, 20.9%; in the assay with U251 CNS, 6.7% (active); in the assay on PC-3 prostate, 6.52% (active). In addition, the growth was 2.11% (active) with SK-MEL-5 melanoma; 22.1% in the assay on UACC-62 melanoma; 50.5% in the assay with LOX IMVI melanoma; 48.2% with SK-MEL-28 melanoma; 28.6% in the assay on SK-MEL-2 melanoma; 13.5% in the assay on EKVX NSCLC. The growth in the assay on SN12C renal was 12.3%; in the assay on UO-31 renal it was 14.6%; with TK-10 renal it was 19.5%; in the assay with ACHN renal it was 3.79% (active); with CAKI-1 renal it was 6.74% (active); in the assay on A498 renal, 21.8%. The growth in the assay on CCRF-CEM leukemia is 22%; in the assay on MOLT-4 leukemia, 22.2%.
For the compound `COc1ccc(-n2nnnc2-c2cn[nH]c2C(F)(F)F)cc1`, the growth was 110% in the assay on HCT-15 colon; 93.1% in the assay on HT29 colon; 102% with SNB-75 CNS; 101% with SNB-19 CNS; 94.8% with U251 CNS; 105% with PC-3 prostate. Further, the growth in the assay on SK-MEL-5 melanoma is 94.4%; in the assay on UACC-62 melanoma it was 83.6%; with LOX IMVI melanoma, 95.6%; with SK-MEL-28 melanoma, 96.2%; with SK-MEL-2 melanoma, 92.4%; in the assay with EKVX NSCLC, 90.3%. The growth is 104% in the assay with SN12C renal; 92.9% in the assay with UO-31 renal; 113% in the assay on TK-10 renal; 99.3% in the assay with ACHN renal; 92.5% with CAKI-1 renal; 83.2% with A498 renal. Moreover, the growth in the assay with CCRF-CEM leukemia is 98.3%; in the assay with MOLT-4 leukemia, 79%.
In the case of `CC1=C[C@@H]2c3c(c(O)c(O)c4oc5cc(O)cc(O)c5c(=O)c34)[C@@H](c3cc(O)c(O)c4oc5cc(O)cc(O)c5c(=O)c34)[C@@H]2C(C)(C)C1`, the growth is 25.4% in the assay with HCT-15 colon; -19.6% (active) in the assay with HT29 colon; 16.7% in the assay on SNB-75 CNS; 7.8% (active) in the assay on SNB-19 CNS; -8.73% (active) in the assay with U251 CNS; 2.82% (active) with PC-3 prostate. Also, the growth is -78% (active) in the assay on SK-MEL-5 melanoma; -61.5% (active) in the assay on UACC-62 melanoma; -98.2% (active) in the assay with LOX IMVI melanoma; -1.44% (active) in the assay on SK-MEL-28 melanoma; -22.2% (active) with SK-MEL-2 melanoma; 8.51% (active) with EKVX NSCLC. The growth was 2.58% (active) in the assay on SN12C renal; -10.2% (active) in the assay on UO-31 renal; 13.8% in the assay on TK-10 renal; 12.4% with ACHN renal; 19.8% in the assay on CAKI-1 renal; -14% (active) with A498 renal. Also, the growth is 3.51% (active) in the assay with CCRF-CEM leukemia and 4.1% (active) in the assay with MOLT-4 leukemia.
Take `COC(=O)/C(Br)=C/c1c[nH]c2ccc(Br)cc12`: the growth in the assay on HCT-15 colon was 76.8%; with HT29 colon, 95.3%; in the assay with SNB-75 CNS, 90.1%; in the assay with SNB-19 CNS, 88.7%; in the assay with U251 CNS, 68.5%; with PC-3 prostate, 70.8%. The growth with SK-MEL-5 melanoma is 85.1%; in the assay on UACC-62 melanoma it was 68%; in the assay with LOX IMVI melanoma it was 62%; in the assay with SK-MEL-28 melanoma, 105%; with SK-MEL-2 melanoma it was 88.7%; with EKVX NSCLC, 76.2%. For the same compound, the growth in the assay on SN12C renal is 88.1%; with UO-31 renal it was 46.7%; in the assay on TK-10 renal, 78.3%; in the assay with ACHN renal, 86.7%; in the assay on CAKI-1 renal it was 69.1%; with A498 renal it was 92.3%. Moreover, the growth in the assay with CCRF-CEM leukemia is 23.4%; in the assay with MOLT-4 leukemia, 52.8%.
Regarding `CCOc1ccc(/C=N/NC(=O)c2cccc3ccccc23)cc1OCC`, the growth in the assay on HCT-15 colon was 97.2%; in the assay with HT29 colon, 103%; with SNB-75 CNS it was 106%; in the assay with SNB-19 CNS, 110%; with U251 CNS, 100%; in the assay on PC-3 prostate, 90.1%. The growth in the assay on SK-MEL-5 melanoma is 92.1%; with UACC-62 melanoma, 93.4%; in the assay on LOX IMVI melanoma, 92.7%; in the assay with SK-MEL-28 melanoma, 103%; with SK-MEL-2 melanoma it was 106%; in the assay with EKVX NSCLC, 99.1%. Also, the growth with SN12C renal was 96.1%; with UO-31 renal it was 81.6%; in the assay with TK-10 renal, 111%; with ACHN renal it was 102%; with CAKI-1 renal, 99.3%; with A498 renal, 78.1%. Moreover, the growth in the assay with CCRF-CEM leukemia was 84.1%; in the assay on MOLT-4 leukemia it was 88.3%.
With `Oc1ccccc1\C=N/N=C/C=C/c1ccccc1`, the growth was 103% with HCT-15 colon; 92.3% in the assay with HT29 colon; 88.4% with SNB-75 CNS; 93.9% with SNB-19 CNS; 99.5% in the assay with U251 CNS; 89.7% with PC-3 prostate. Also, the growth is 97.4% in the assay on SK-MEL-5 melanoma; 93.2% with UACC-62 melanoma; 91.1% in the assay on LOX IMVI melanoma; 111% with SK-MEL-28 melanoma; 92.7% in the assay on SK-MEL-2 melanoma; 94.5% in the assay with EKVX NSCLC. Moreover, the growth in the assay with SN12C renal was 88%; in the assay with UO-31 renal, 51.7%; with TK-10 renal, 130%; in the assay with ACHN renal, 104%; in the assay with CAKI-1 renal it was 96.7%; with A498 renal, 78%. The growth in the assay on CCRF-CEM leukemia was 7.53% (active); in the assay with MOLT-4 leukemia it was 55.3%.
